# Article PMC11006913
# Changes are numbered by the printed parent chain.
# How the values were obtained:
# Experiment in all cases: PBM; 200 nM protein, PBS
# Details in all cases: dsDNA, one strand shown
# NKX2-5 [1] = target: NKX2-5 (Homo sapiens, UniProt P52952 125-210, R139K)
# HOXA4 [2] = target: HOXA4 (Homo sapiens, UniProt Q00056 201-287, W262R)
# HOXA4 [3] = target: HOXA4 (Homo sapiens, UniProt Q00056 201-287, R217L)
# ALX1 [4] = target: ALX1 (Homo sapiens, UniProt Q15699 118-204, L144V)
# ALX1 (Homo sapiens, UniProt Q15699 118-204, L144V), sequence (Q15699 118-204 L144V): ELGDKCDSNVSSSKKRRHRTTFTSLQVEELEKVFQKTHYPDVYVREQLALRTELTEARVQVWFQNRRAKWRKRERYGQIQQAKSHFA
# ALX1 [5] = target: ALX1 (Homo sapiens, UniProt Q15699 118-204, L144R)
# ALX1 (Homo sapiens, UniProt Q15699 118-204, L144R), sequence (Q15699 118-204 L144R): as the sequence (Q15699 118-204 L144V) above, with V27R counted along it
# HOXA4 [6] = target: HOXA4 (Homo sapiens, UniProt Q00056 201-287)
# HOXA4 (Homo sapiens, UniProt Q00056 201-287), sequence (Q00056 201-287): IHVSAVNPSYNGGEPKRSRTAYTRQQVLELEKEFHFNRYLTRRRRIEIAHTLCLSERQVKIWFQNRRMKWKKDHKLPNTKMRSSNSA
# ALX1 [7] = target: ALX1 (Homo sapiens, UniProt Q15699 118-204)
# ALX1 (Homo sapiens, UniProt Q15699 118-204), sequence (Q15699 118-204): as the sequence (Q15699 118-204 L144V) above, with V27L counted along it
# HOXA4 [8] = target: HOXA4 (Homo sapiens, UniProt Q00056 201-287, W262F)
# HOXA4 (Homo sapiens, UniProt Q00056 201-287, W262F), sequence (Q00056 201-287 W262F): as the sequence (Q00056 201-287) above, with W62F counted along it
# NKX2-5 [9] = target: NKX2-5 (Homo sapiens, UniProt P52952 125-210)
# NKX2-5 (Homo sapiens, UniProt P52952 125-210), sequence (P52952 125-210): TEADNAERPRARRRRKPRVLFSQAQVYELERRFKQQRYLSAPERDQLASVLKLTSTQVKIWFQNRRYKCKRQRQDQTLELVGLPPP
# NKX2-6 [10] = target: T1, NKX2-6 (Homo sapiens, UniProt A6NCS4 118-204, R150C)
# T1 sequence: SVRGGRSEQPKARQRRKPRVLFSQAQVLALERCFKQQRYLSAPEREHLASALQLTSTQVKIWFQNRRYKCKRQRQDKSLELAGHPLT
# NKX2-6 [11] = target: T2, NKX2-6 (Homo sapiens, UniProt A6NCS4 118-204)
# T2 sequence: T1 sequence with C33R
# NKX2-4 = target: T3, NKX2-4 (Homo sapiens, UniProt Q9H2Z4 175-261, R246Q)
# T3 sequence: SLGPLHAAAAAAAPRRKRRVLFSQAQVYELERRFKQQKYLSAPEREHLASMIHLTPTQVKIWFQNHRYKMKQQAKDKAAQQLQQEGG
# NKX2-6 [12] = target: T4, NKX2-6 (Homo sapiens, UniProt A6NCS4 118-204, F151L)
# T4 sequence: T1 sequence with C33R, F34L
# NKX3-2 [13] = target: NKX3-2 (Homo sapiens, UniProt P78367 192-278, P234S)
# NKX3-2 (Homo sapiens, UniProt P78367 192-278, P234S), sequence (P78367 192-278 P234S): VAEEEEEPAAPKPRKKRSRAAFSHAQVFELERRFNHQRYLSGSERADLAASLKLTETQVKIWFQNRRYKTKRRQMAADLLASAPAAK
# NKX3-2 [14] = target: NKX3-2 (Homo sapiens, UniProt P78367 192-278)
# NKX3-2 (Homo sapiens, UniProt P78367 192-278), sequence (P78367 192-278): as the sequence (P78367 192-278 P234S) above, with S43P counted along it
# HOXA2 [15] = target: HOXA2 (Homo sapiens, UniProt O43364 129-215, R185T)
# HOXA2 (Homo sapiens, UniProt O43364 129-215, R185T), sequence (O43364 129-215 R185T): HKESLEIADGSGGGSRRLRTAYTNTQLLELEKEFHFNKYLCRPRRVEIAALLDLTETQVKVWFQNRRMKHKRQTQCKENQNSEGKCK
# HOXD13 [16] = target: HOXD13 (Homo sapiens, UniProt P35453 263-343, T313R)
# HOXD13 (Homo sapiens, UniProt P35453 263-343, T313R), sequence (P35453 263-343 T313R): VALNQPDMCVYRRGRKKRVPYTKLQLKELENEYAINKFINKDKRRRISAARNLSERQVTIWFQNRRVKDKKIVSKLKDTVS
# HOXA2 [17] = target: HOXA2 (Homo sapiens, UniProt O43364 129-215, R185K)
# HOXA2 (Homo sapiens, UniProt O43364 129-215, R185K), sequence (O43364 129-215 R185K): as the sequence (O43364 129-215 R185T) above, with T57K counted along it
# HOXD13 [18] = target: HOXD13 (Homo sapiens, UniProt P35453 263-343)
# HOXD13 (Homo sapiens, UniProt P35453 263-343), sequence (P35453 263-343): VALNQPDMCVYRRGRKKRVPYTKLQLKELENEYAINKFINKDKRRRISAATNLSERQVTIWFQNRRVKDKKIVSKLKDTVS
# HOXD13 [19] = target: HOXD13 (Homo sapiens, UniProt P35453 263-343, T313A)
# HOXD13 (Homo sapiens, UniProt P35453 263-343, T313A), sequence (P35453 263-343 T313A): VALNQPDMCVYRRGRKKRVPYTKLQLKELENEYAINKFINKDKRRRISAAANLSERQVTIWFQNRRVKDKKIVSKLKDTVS
# HOXA2 [20] = target: HOXA2 (Homo sapiens, UniProt O43364 129-215, Y150S)
# HOXA2 (Homo sapiens, UniProt O43364 129-215, Y150S), sequence (O43364 129-215 Y150S): as the sequence (O43364 129-215 R185T) above, with Y22S, T57R counted along it
# HOXA2 [21] = target: HOXA2 (Homo sapiens, UniProt O43364 129-215)
# HOXA2 (Homo sapiens, UniProt O43364 129-215), sequence (O43364 129-215): as the sequence (O43364 129-215 R185T) above, with T57R counted along it
# ALX4 [22] = target: ALX4 (Homo sapiens, UniProt Q9H161 200-286)
# ALX4 (Homo sapiens, UniProt Q9H161 200-286), sequence (Q9H161 200-286): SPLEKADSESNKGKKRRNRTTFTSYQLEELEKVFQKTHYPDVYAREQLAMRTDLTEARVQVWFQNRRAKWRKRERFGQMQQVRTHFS
# ALX4 [23] = target: ALX4 (Homo sapiens, UniProt Q9H161 200-286, Q225E)
# ALX4 (Homo sapiens, UniProt Q9H161 200-286, Q225E), sequence (Q9H161 200-286 Q225E): as the sequence (Q9H161 200-286) above, with Q26E counted along it
# HOXC10 [24] = target: HOXC10 (Homo sapiens, UniProt Q9NYD6 254-340)
# HOXC10 (Homo sapiens, UniProt Q9NYD6 254-340), sequence (Q9NYD6 254-340): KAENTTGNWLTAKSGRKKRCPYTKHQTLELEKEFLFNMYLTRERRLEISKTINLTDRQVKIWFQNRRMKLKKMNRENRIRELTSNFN
# HOXC10 [25] = target: HOXC10 (Homo sapiens, UniProt Q9NYD6 254-340, K271E)
# HOXC10 (Homo sapiens, UniProt Q9NYD6 254-340, K271E), sequence (Q9NYD6 254-340 K271E): as the sequence (Q9NYD6 254-340) above, with K18E counted along it
# VAX1 [26] = target: VAX1 (Homo sapiens, UniProt Q5SQQ9 86-172)
# VAX1 (Homo sapiens, UniProt Q5SQQ9 86-172), sequence (Q5SQQ9 86-172): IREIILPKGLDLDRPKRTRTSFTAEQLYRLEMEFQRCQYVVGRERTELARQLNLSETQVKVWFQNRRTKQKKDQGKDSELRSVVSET
# VAX1 [27] = target: VAX1 (Homo sapiens, UniProt Q5SQQ9 86-172, T142I)
# VAX1 (Homo sapiens, UniProt Q5SQQ9 86-172, T142I), sequence (Q5SQQ9 86-172 T142I): as the sequence (Q5SQQ9 86-172) above, with T57I counted along it
# VAX1 [28] = target: VAX1 (Homo sapiens, UniProt Q5SQQ9 86-172, K157R)
# VAX1 (Homo sapiens, UniProt Q5SQQ9 86-172, K157R), sequence (Q5SQQ9 86-172 K157R): as the sequence (Q5SQQ9 86-172) above, with K72R counted along it
# HOXB6 [29] = target: HOXB6 (Homo sapiens, UniProt P17509 132-218, K202E)
# HOXB6 (Homo sapiens, UniProt P17509 132-218, K202E), sequence (P17509 132-218 K202E): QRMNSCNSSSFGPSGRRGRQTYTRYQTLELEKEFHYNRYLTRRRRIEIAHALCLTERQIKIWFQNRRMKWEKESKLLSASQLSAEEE
# HOXB6 [30] = target: HOXB6 (Homo sapiens, UniProt P17509 132-218)
# HOXB6 (Homo sapiens, UniProt P17509 132-218), sequence (P17509 132-218): as the sequence (P17509 132-218 K202E) above, with E71K counted along it
# NKX2-5 (Homo sapiens, UniProt P52952 125-210, R139K), sequence (P52952 125-210 R139K): as the sequence (P52952 125-210) above, with R15K counted along it
# HOXA4 (Homo sapiens, UniProt Q00056 201-287, W262R), sequence (Q00056 201-287 W262R): as the sequence (Q00056 201-287) above, with W62R counted along it
# HOXA4 (Homo sapiens, UniProt Q00056 201-287, R217L), sequence (Q00056 201-287 R217L): as the sequence (Q00056 201-287) above, with R17L counted along it
sequence,measurement,setting,value
CCCAACGG,binding signal,NKX2-5 [1],"8.75 upbm affinity estimate (log intensity, higher = more binding, comparable within an allelic series)"
same,binding signal,HOXA4 [2],"9.93 upbm affinity estimate (log intensity, higher = more binding, comparable within an allelic series)"
same,binding signal,HOXA4 [3],"9.99 upbm affinity estimate (log intensity, higher = more binding, comparable within an allelic series)"
same,binding signal,ALX1 [4],"6.54 upbm affinity estimate (log intensity, higher = more binding, comparable within an allelic series)"
same,binding signal,ALX1 [5],"6.52 upbm affinity estimate (log intensity, higher = more binding, comparable within an allelic series)"
same,binding signal,HOXA4 [6],"9.83 upbm affinity estimate (log intensity, higher = more binding, comparable within an allelic series)"
same,binding signal,ALX1 [7],"6.46 upbm affinity estimate (log intensity, higher = more binding, comparable within an allelic series)"
same,binding signal,HOXA4 [8],"10 upbm affinity estimate (log intensity, higher = more binding, comparable within an allelic series)"
same,binding signal,NKX2-5 [9],"8.76 upbm affinity estimate (log intensity, higher = more binding, comparable within an allelic series)"
CACAAGTG,binding signal,NKX2-5 [1],"12.4 upbm affinity estimate (log intensity, higher = more binding, comparable within an allelic series)"
same,binding signal,NKX2-6 [10],"11.6 upbm affinity estimate (log intensity, higher = more binding, comparable within an allelic series)"
CGCACTTA,binding signal,NKX2-5 [1],"12.6 upbm affinity estimate (log intensity, higher = more binding, comparable within an allelic series)"
same,binding signal,NKX2-6 [10],"11.8 upbm affinity estimate (log intensity, higher = more binding, comparable within an allelic series)"
same,binding signal,ALX1 [4],"8.31 upbm affinity estimate (log intensity, higher = more binding, comparable within an allelic series)"
same,binding signal,NKX2-6 [11],"13.5 upbm affinity estimate (log intensity, higher = more binding, comparable within an allelic series)"
same,binding signal,NKX2-4,"12.9 upbm affinity estimate (log intensity, higher = more binding, comparable within an allelic series)"
same,binding signal,NKX2-6 [12],"10.9 upbm affinity estimate (log intensity, higher = more binding, comparable within an allelic series)"
same,binding signal,NKX3-2 [13],"12.6 upbm affinity estimate (log intensity, higher = more binding, comparable within an allelic series)"
same,binding signal,ALX1 [7],"8.83 upbm affinity estimate (log intensity, higher = more binding, comparable within an allelic series)"
same,binding signal,NKX2-5 [9],"12.5 upbm affinity estimate (log intensity, higher = more binding, comparable within an allelic series)"
same,binding signal,NKX3-2 [14],"12.7 upbm affinity estimate (log intensity, higher = more binding, comparable within an allelic series)"
CAGCCCGG,binding signal,NKX2-5 [1],"8.37 upbm affinity estimate (log intensity, higher = more binding, comparable within an allelic series)"
same,binding signal,HOXA2 [15],"7.16 upbm affinity estimate (log intensity, higher = more binding, comparable within an allelic series)"
same,binding signal,HOXD13 [16],"9.5 upbm affinity estimate (log intensity, higher = more binding, comparable within an allelic series)"
same,binding signal,HOXA2 [17],"10.1 upbm affinity estimate (log intensity, higher = more binding, comparable within an allelic series)"
same,binding signal,HOXD13 [18],"9.67 upbm affinity estimate (log intensity, higher = more binding, comparable within an allelic series)"
same,binding signal,HOXD13 [19],"9.74 upbm affinity estimate (log intensity, higher = more binding, comparable within an allelic series)"
same,binding signal,HOXA2 [20],"10.3 upbm affinity estimate (log intensity, higher = more binding, comparable within an allelic series)"
same,binding signal,HOXA2 [21],"7.06 upbm affinity estimate (log intensity, higher = more binding, comparable within an allelic series)"
same,binding signal,NKX2-5 [9],"8.35 upbm affinity estimate (log intensity, higher = more binding, comparable within an allelic series)"
AGCCGGGG,binding signal,NKX2-5 [1],"9.08 upbm affinity estimate (log intensity, higher = more binding, comparable within an allelic series)"
same,binding signal,ALX4 [22],"8.22 upbm affinity estimate (log intensity, higher = more binding, comparable within an allelic series)"
same,binding signal,ALX4 [23],"8.28 upbm affinity estimate (log intensity, higher = more binding, comparable within an allelic series)"
same,binding signal,NKX2-5 [9],"9.03 upbm affinity estimate (log intensity, higher = more binding, comparable within an allelic series)"
ACACCGGG,binding signal,NKX2-5 [1],"8.93 upbm affinity estimate (log intensity, higher = more binding, comparable within an allelic series)"
same,binding signal,HOXC10 [24],"10.2 upbm affinity estimate (log intensity, higher = more binding, comparable within an allelic series)"
same,binding signal,HOXC10 [25],"10 upbm affinity estimate (log intensity, higher = more binding, comparable within an allelic series)"
same,binding signal,NKX2-5 [9],"8.94 upbm affinity estimate (log intensity, higher = more binding, comparable within an allelic series)"
CAGCCCCC,binding signal,NKX2-5 [1],"8.75 upbm affinity estimate (log intensity, higher = more binding, comparable within an allelic series)"
same,binding signal,HOXA4 [2],"9.74 upbm affinity estimate (log intensity, higher = more binding, comparable within an allelic series)"
same,binding signal,HOXA4 [3],"9.65 upbm affinity estimate (log intensity, higher = more binding, comparable within an allelic series)"
same,binding signal,HOXA4 [6],"9.71 upbm affinity estimate (log intensity, higher = more binding, comparable within an allelic series)"
same,binding signal,VAX1 [26],"7.33 upbm affinity estimate (log intensity, higher = more binding, comparable within an allelic series)"
same,binding signal,VAX1 [27],"7.4 upbm affinity estimate (log intensity, higher = more binding, comparable within an allelic series)"
same,binding signal,HOXA4 [8],"9.62 upbm affinity estimate (log intensity, higher = more binding, comparable within an allelic series)"
same,binding signal,VAX1 [28],"7.13 upbm affinity estimate (log intensity, higher = more binding, comparable within an allelic series)"
same,binding signal,NKX2-5 [9],"8.67 upbm affinity estimate (log intensity, higher = more binding, comparable within an allelic series)"
ACGCCCGG,binding signal,NKX2-5 [1],"8.77 upbm affinity estimate (log intensity, higher = more binding, comparable within an allelic series)"
same,binding signal,HOXB6 [29],"8.95 upbm affinity estimate (log intensity, higher = more binding, comparable within an allelic series)"
same,binding signal,NKX2-5 [9],"8.74 upbm affinity estimate (log intensity, higher = more binding, comparable within an allelic series)"
same,binding signal,HOXB6 [30],"9.06 upbm affinity estimate (log intensity, higher = more binding, comparable within an allelic series)"
